The source of these data is the supplement of paper PMC12669032.

A number with no mark means an inactive call.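 How the source made its calls: active = AUC reduced over 20% with Padj below 0.05 in at least 2 of 3 replicates; inactive = otherwise.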

In the first assay the test system is Bacteroides stercoris. The assay is described as follows: growth AUC relative to DMSO control (median of replicates) (fraction); higher = more growth (less inhibition), active = hit call of the paper. The settings on record: 20 µM; 24 h. The essentials: (§1)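 Area under the growth curve was normalised to the plate median of solvent-only wells, or to row and column medians on the industrial chemical plate. Growth curves came from anaerobic gut bacterial monocultures in mGAM at 37 °C, seeded at OD600 0.05 with 20 µM compound (1% DMSO), and read at OD600 hourly for 24 h with the minimum OD set to 0. The value is the median of three biological replicates grown on separate days.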
As for `CN(C)C(=O)Nc1ccc(Cl)c(Cl)c1`, the “growth AUC” value is 1.08.
For `CCOC(=O)C1CC(=O)C(=C(O)C2CC2)C(=O)C1` (stereo not drawn), the “growth AUC” value is 0.982.
As to `COC(=O)C(C)Oc1ccc(Cl)cc1C` (stereo not drawn), the “growth AUC” value is 1.15.
For `FC(F)(F)C(=NOCC1OCCO1)c1ccc(Cl)cc1`, the “growth AUC” value was 1.34.
On the same count and under the same terms, next, `NC(=S)Nc1cccc2ccccc12`: 0.978; `CC(C)c1cc(Oc2ccccc2)cc(C(C)C)c1NC(=S)NC(C)(C)C`: 0.98; `O=[N+](Nc1ccccc1)c1ccccc1`: 1.08.
For the compound `Cc1[nH]n(C)c(=O)c1C(=O)c1ccc(C(F)(F)F)cc1S(C)(=O)=O`, the “growth AUC” value was 1.01.
For the compound `O=C=NC1CCC(CC2CCC(N=C=O)CC2)CC1` (stereo not drawn), the “growth AUC” value was 1.03.
`CCc1cccc(C)c1N(COC(C)C)C(=O)CCl`: the “growth AUC” value was 0.998.
With `O=C(Nc1ccc(Cl)cc1C(O)c1ccccc1)c1ccncc1` (stereo not drawn), the “growth AUC” value was 0.878.
As for `CNC(=O)Nc1nc2ccccc2s1`, the “growth AUC” value is 1.1.
Still for that read-out and setting: next, `CC(C)CNC(=O)N1CCNC1=O`: 1.18.
Consider `C/C=C/C(=O)Oc1c(C(C)CCCCCC)cc([N+](=O)[O-])cc1[N+](=O)[O-]` (mixture of isomers), for which the “growth AUC” value is 0.0105 (active).
For `CCOC(=O)NCCOc1ccc(Oc2ccccc2)cc1`, the “growth AUC” value is 0.968.
Take `NC(=O)Cc1cccc2ccccc12`: the “growth AUC” value is 1.15.
On the same count and under the same terms, next, `NS(=O)(=O)[O-].[NH4+]`: 1.05.
Still for that read-out and setting: next, `COC(=O)c1ccc(C(=O)OC)cc1`: 1.02; `Nc1cc(Cl)nc(C(=O)O)c1Cl`: 1.15.
For the compound `CCc1cccc(C)c1N(C(=O)C(=O)O)[C@@H](C)C(=O)O`, the “growth AUC” value was 1.06.
`O=S(=O)(Oc1ccc(Cl)cc1)c1ccccc1`: the “growth AUC” value was 0.874.
Consider `Oc1ccc2nc(-c3cscn3)[nH]c2c1`, for which the “growth AUC” value was 0.98.
For the compound `COC(=O)c1csc(C)c1S(=O)(=O)NC(=O)n1nc(OC)n(C)c1=O`, the “growth AUC” value is 1.02.
Still for that read-out and setting: the figure for `CCCCOCN(C(=O)CS(=O)(=O)[O-])c1c(CC)cccc1CC.[Na+]` is 0.923.
Same read-out and setting: next, `O.O.O=[N+]([O-])c1ccc([O-])cc1.[Na+]`: 1.09; `COCC(=O)N(c1c(C)cccc1C(=O)O)C(C)C(=O)O` (stereo not drawn): 0.917; `O=C(O)COc1ccc(Cl)cc1CO`: 0.938.
Same read-out and setting: next, `CCOc1ccc2c(c1)C(C)=CC(C)(C)N2`: 1.01.
Take `CC(C)CCCCCOC(=O)C(C)Oc1ccc(Cl)cc1Cl` (stereo not drawn): the “growth AUC” value is 0.966.
On to `[S]`, for which the “growth AUC” value is 1.07.
As to `CCCC(C)(C)C(=O)Nc1ccc(Cl)cc1`, the “growth AUC” value is 1.01.
For `CSc1nnc(C(C)(C)C)c(=O)n1/N=C/C(C)C`, the “growth AUC” value is 1.35.
The same measure, in the same setting: the figure for `O=C(O)CCCc1c[nH]c2ccccc12` is 0.994.
With `C=C1C[C@]23C[C@@]1(O)CC[C@H]2[C@@]12C=C[C@H](O)[C@@](C)(C(=O)O1)[C@H]2[C@@H]3C(=O)O`, the “growth AUC” value was 1.01.
As for `Nc1ccc(S(=O)(=O)Nc2nccs2)cc1`, the “growth AUC” value is 0.985.
Same read-out and setting: next, `CCCCCCCCCC[N+](C)(C)Cc1ccccc1.[Cl-]`: 1.21; `CN1CCC[C@H]1c1cccnc1`: 1; `O=C1NCCN1`: 1.18.
Still for that read-out and setting: the figure for `O=C(O)COc1cccc(Cl)c1Cl` is 1.02.

A further assay relates to Bacteroides thetaiotaomicron. Described as above. As to conditions: 20 µM; 24 h. The essentials:
as §1
With `CN(C)C(=O)Nc1ccc(Cl)c(Cl)c1`, the “growth AUC” value is 0.99.
On to `CCOC(=O)C1CC(=O)C(=C(O)C2CC2)C(=O)C1` (stereo not drawn), for which the “growth AUC” value is 1.
For the compound `COC(=O)C(C)Oc1ccc(Cl)cc1C` (stereo not drawn), the “growth AUC” value was 1.
Turning to `FC(F)(F)C(=NOCC1OCCO1)c1ccc(Cl)cc1`, the “growth AUC” value is 0.991.
For `NC(=S)Nc1cccc2ccccc12`, the “growth AUC” value is 0.945.
On the same count and under the same terms, next, `CC(C)c1cc(Oc2ccccc2)cc(C(C)C)c1NC(=S)NC(C)(C)C`: 0.97; `O=[N+](Nc1ccccc1)c1ccccc1`: 0.991; `Cc1[nH]n(C)c(=O)c1C(=O)c1ccc(C(F)(F)F)cc1S(C)(=O)=O`: 0.978.
As for `O=C=NC1CCC(CC2CCC(N=C=O)CC2)CC1` (stereo not drawn), the “growth AUC” value was 0.995.
The same measure, in the same setting: next, `CCc1cccc(C)c1N(COC(C)C)C(=O)CCl`: 0.993; `O=C(Nc1ccc(Cl)cc1C(O)c1ccccc1)c1ccncc1` (stereo not drawn): 0.97.
The same measure, in the same setting: the figure for `CNC(=O)Nc1nc2ccccc2s1` is 1.01; for `CC(C)CNC(=O)N1CCNC1=O` it is 1.02.
On to `C/C=C/C(=O)Oc1c(C(C)CCCCCC)cc([N+](=O)[O-])cc1[N+](=O)[O-]` (mixture of isomers), for which the “growth AUC” value is 0.569 (active).
Same read-out and setting: the figure for `CCOC(=O)NCCOc1ccc(Oc2ccccc2)cc1` is 0.891.
With `NC(=O)Cc1cccc2ccccc12`, the “growth AUC” value was 1.03.
In the case of `NS(=O)(=O)[O-].[NH4+]`, the “growth AUC” value was 1.02.
Same read-out and setting: next, `COC(=O)c1ccc(C(=O)OC)cc1`: 0.991; `Nc1cc(Cl)nc(C(=O)O)c1Cl`: 1.03.
Regarding `CCc1cccc(C)c1N(C(=O)C(=O)O)[C@@H](C)C(=O)O`, the “growth AUC” value is 0.999.
For `O=S(=O)(Oc1ccc(Cl)cc1)c1ccccc1`, the “growth AUC” value is 0.964.
Same read-out and setting: next, `Oc1ccc2nc(-c3cscn3)[nH]c2c1`: 0.985; `COC(=O)c1csc(C)c1S(=O)(=O)NC(=O)n1nc(OC)n(C)c1=O`: 0.993; `CCCCOCN(C(=O)CS(=O)(=O)[O-])c1c(CC)cccc1CC.[Na+]`: 0.934.
For `O.O.O=[N+]([O-])c1ccc([O-])cc1.[Na+]`, the “growth AUC” value was 1.02.
Consider `COCC(=O)N(c1c(C)cccc1C(=O)O)C(C)C(=O)O` (stereo not drawn), for which the “growth AUC” value is 0.967.
Consider `O=C(O)COc1ccc(Cl)cc1CO`, for which the “growth AUC” value was 0.971.
For the compound `CCOc1ccc2c(c1)C(C)=CC(C)(C)N2`, the “growth AUC” value is 0.995.
Same read-out and setting: next, `CC(C)CCCCCOC(=O)C(C)Oc1ccc(Cl)cc1Cl` (stereo not drawn): 1.04.
`[S]`: the “growth AUC” value was 1.02.
The same measure, in the same setting: the figure for `CCCC(C)(C)C(=O)Nc1ccc(Cl)cc1` is 0.946; for `CSc1nnc(C(C)(C)C)c(=O)n1/N=C/C(C)C` it is 1.02.
As to `O=C(O)CCCc1c[nH]c2ccccc12`, the “growth AUC” value was 0.971.
On the same count and under the same terms, next, `C=C1C[C@]23C[C@@]1(O)CC[C@H]2[C@@]12C=C[C@H](O)[C@@](C)(C(=O)O1)[C@H]2[C@@H]3C(=O)O`: 1.02; `Nc1ccc(S(=O)(=O)Nc2nccs2)cc1`: 0.978; `CCCCCCCCCC[N+](C)(C)Cc1ccccc1.[Cl-]`: 0.996.
The same measure, in the same setting: the figure for `CN1CCC[C@H]1c1cccnc1` is 0.984; for `O=C1NCCN1` it is 1.02.
The same measure, in the same setting: the figure for `O=C(O)COc1cccc(Cl)c1Cl` is 0.993.
